{
  "source": "PubChem BioAssay",
  "note": "Values without a mark were called inactive. The rule behind the calls is not given here.",
  "data": [
    {"test_system": "Aerobactin synthetase IucA (Klebsiella pneumoniae hvKP1)", "test": "Biochemical IucA enzyme inhibition primary screen of the Spectrum library (AID 1346200);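 note: 100% = wells without compound and 0% = wells lacking enzyme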", "settings": "malachite green pyrophosphate, A620, at 8 µM, active compounds read low", "units": {"activity remaining": "%"}, "values": [
      {"smiles": "N.N.O=C(O)C1(C(=O)O)CCC1.[Pt]", "activity remaining": 94.6},
      {"smiles": "C=CCc1ccc(OC(=O)c2ccccc2)c(OC)c1", "activity remaining": 95.9},
      {"smiles": "CN[C@@H]1[C@H](OC2[C@H](O[C@H]3[C@H](O)[C@@H](O)[C@H](N=C(N)N)[C@@H](O)[C@@H]3N=C(N)N)O[C@@H](C)[C@]2(O)C=O)O[C@@H](CO)[C@H](O)[C@H]1O", "note": "(stereo not given in full)", "activity remaining": 108},
      {"smiles": "COc1cc(OC)cc(OC)c1", "activity remaining": 117},
      {"smiles": "COc1ccc(-c2cc(=O)c3c(O)cc(O)c(-c4cc(-c5cc(=O)c6c(O)cc(O)cc6o5)ccc4OC)c3o2)cc1", "activity remaining": 117},
      {"smiles": "COc1ccccc1-c1coc2cc(OC)c(OC)c(OC)c2c1=O", "activity remaining": 116},
      {"smiles": "CC(=O)OCC(OC(C)=O)C(OC(C)=O)C(OC(C)=O)C(OC(C)=O)C(COC(C)=O)OC(C)=O", "note": "(stereo not given)", "activity remaining": 103},
      {"smiles": "COc1ccc2nc(S(=O)Cc3ncc(C)c(OC)c3C)[nH]c2c1", "note": "(stereo not given)", "activity remaining": 126},
      {"smiles": "COc1c(O)cc(O)cc1O", "activity remaining": 116},
      {"smiles": "COc1ccc(CCN2CCC(Nc3nc4ccccc4n3Cc3ccc(F)cc3)CC2)cc1", "activity remaining": 124},
      {"smiles": "CC(=O)Nc1ccc(O)cc1", "activity remaining": 90},
      {"smiles": "CC(=O)Oc1ccc(O)cc1", "activity remaining": 122},
      {"smiles": "CC[C@H](/C=C/C(C)C1CCC2C3CCC4=CC(=O)CC[C@]4(C)C3CC[C@]12C)C(C)C", "note": "(stereo not given in full)", "activity remaining": 101},
      {"smiles": "CCCCCC1C(=O)CCC1CC(=O)O", "note": "(stereo not given)", "activity remaining": 93.2},
      {"smiles": "CN(CCOc1ccc(CC2SC(=O)NC2=O)cc1)c1ccccn1", "note": "(stereo not given)", "activity remaining": 113},
      {"smiles": "Cc1cc(O)c2c(c1)C(=O)c1cccc(O)c1C2=O", "activity remaining": 107},
      {"smiles": "Cc1cc(C(C)(C)CC(C)(C)C)ccc1OCCOCC[N+](C)(C)Cc1ccccc1", "activity remaining": 118},
      {"smiles": "Cn1c(=O)c2c(ncn2CC(O)CO)n(C)c1=O", "note": "(stereo not given)", "activity remaining": 104},
      {"smiles": "CC(C)=CCc1c(O)cc2oc(C)cc(=O)c2c1O", "activity remaining": 118},
      {"smiles": "COc1cc2nc(N(C)CCCNC(=O)C3CCCO3)nc(N)c2cc1OC", "note": "(stereo not given)", "activity remaining": 120},
      {"smiles": "CC[C@]12C=CCN3CC[C@@]4(c5ccc(OC)cc5N(C)C4[C@@](O)(C(=O)OC)[C@@H]1OC(C)=O)[C@@H]32", "note": "(stereo not given in full)", "activity remaining": 112},
      {"smiles": "OCc1ccccc1O[C@@H]1O[C@H](CO)[C@@H](O)[C@H](O)[C@H]1O", "activity remaining": 101},
      {"smiles": "CO[C@H]1/C=C/O[C@@]2(C)Oc3c(C)c(O)c4c(O)c(c5c(nc6cc(C)ccn65)c4c3C2=O)NC(=O)/C(C)=C\\C=C\\[C@H](C)[C@H](O)[C@@H](C)C(O)[C@@H](C)[C@H](OC(C)=O)[C@@H]1C", "note": "(stereo not given in full)", "activity remaining": 110},
      {"smiles": "COC(=O)C[C@@H]1C2(C)C(=O)[C@@H](CC3=C4CC(=O)O[C@@H](c5ccoc5)[C@]4(C)CCC32)[C@H](OC(C)=O)C1(C)C", "note": "(stereo not given in full)", "activity remaining": 112},
      {"smiles": "CC(=O)O[C@@H]1CC2C(C)(C)C=CC(=O)[C@]2(C)C2CC[C@@]3(C)[C@H](c4ccoc4)OC(=O)C4OC43[C@@]21C", "note": "(stereo not given in full)", "activity remaining": 119},
      {"smiles": "CC1(C)O[C@@H]2CC3C4CCC5=CC(=O)C=C[C@]5(C)[C@@]4(F)[C@@H](O)C[C@]3(C)[C@]2(C(=O)CO)O1", "note": "(stereo not given in full)", "activity remaining": 116},
      {"smiles": "COc1cc(O)c(C)c(O)c1", "activity remaining": 112},
      {"smiles": "CC1(C)C(=O)CC[C@@]2(C)C1C[C@@H](O)[C@@]1(C)C3=CC(=O)O[C@@H](c4ccoc4)[C@]3(C)CCC21", "note": "(stereo not given in full)", "activity remaining": 111},
      {"smiles": "CC1=CC(=O)CC(C)(C)C1(O)/C=C/C(C)=C\\C(=O)O", "note": "(stereo not given)", "activity remaining": 117},
      {"smiles": "COc1cc(O)ccc1C(C)=O", "activity remaining": 124},
      {"smiles": "CC(=O)O[C@@H]1CC[C@@]2(C)C(CC[C@]3(C)C2CC=C2C4CC(C)(C)CC[C@]4(C(=O)O)CC[C@]23C)C1(C)C", "note": "(stereo not given in full)", "activity remaining": 96.2},
      {"smiles": "CCc1c2c(nc3ccc(OC(=O)N4CCC(N5CCCCC5)CC4)cc13)-c1cc3c(c(=O)n1C2)COC(=O)[C@]3(O)CC", "activity remaining": 90},
      {"smiles": "COc1c(CC(=O)c2cc3c(cc2O)OC(C)(C)C(O)C3)ccc2c1C=CC(C)(C)O2", "note": "(stereo not given)", "activity remaining": 96.2},
      {"smiles": "NC(=NCCCCCCN=C(N)/N=C(\\N)Nc1ccc(Cl)cc1)/N=C(\\N)Nc1ccc(Cl)cc1", "activity remaining": 95.5},
      {"smiles": "Cn1c(=O)[nH]c2nc[nH]c2c1=O", "activity remaining": 79.5},
      {"smiles": "COc1ccc(-c2cc(=O)c3cc(OC)ccc3o2)cc1", "activity remaining": 95.7},
      {"smiles": "O=C1OC(c2ccc(O)cc2)(c2ccc(O)cc2)c2ccccc21", "activity remaining": 115},
      {"smiles": "CC(CCC(=O)O)[C@H]1CCC2C3CC[C@@H]4C[C@H](O)CC[C@]4(C)C3CC[C@@]21C", "note": "(stereo not given in full)", "activity remaining": 91.8},
      {"smiles": "C=C1CCC(OC(C)=O)/C(C)=C/C[C@@H]2[C@@H]1CC2(C)C", "note": "(stereo not given in full)", "activity remaining": 103},
      {"smiles": "CC(=O)c1cc2c(cc1O)OC(C)(C)C=C2", "activity remaining": 96.6}
    ]}
  ]
}
